Source: PubChem BioAssay (NCATS)
Records with an inconclusive call do not appear. Entries that show only a call come without a potency. Unmarked numbers belong to inactive results. Active and inactive are the calls of the source. Calls follow the shape of the dose curve; as a rule, active = well fitted curve in the direction sought with a large enough effect; inconclusive = small, poorly fitted or top-dose-only effect, or another doubt; inactive = no such curve, though single readings can be large; an effect the other way counts as inactive or inconclusive.

How the values were obtained:
[1] = biological target: Aldehyde dehydrogenase, mitochondrial (Homo sapiens) (UniProt P05091); assay: qHTS for Inhibitors of the Aldehyde Dehydrogenase Family (ALDH2) Primary screen (AID 2061308); also: nearly all actives have a fitted effect of over 55% in size
[2] = biological target: Retinaldehyde dehydrogenase 3 (Homo sapiens) (UniProt P47895); assay: qHTS for Inhibitors of the Aldehyde Dehydrogenase Family (ALDH1A3) Primary screen (AID 2061315)

Structure (SMILES): C=C1C(=O)OC2CC3(C)C(O)C(=O)C=C(C)C3CC12 (configuration not stated)
- Potency [1]: inactive
- Potency [2]: inactive

Structure (SMILES): CCCCNc1nc(C)nc2c1nc(-c1ccccc1)n2CC1CCCN1CC (configuration not stated)
- Potency [1]: inactive
- Potency [2]: inactive

Structure (SMILES): CCCn1c(C)nc2c(NCCCCN(CC)CC)nc(C)nc21
- Potency [1]: inactive
- Potency [2]: inactive

Structure (SMILES): O=C(NNc1nc2cc(F)ccc2n2cccc12)c1cnccn1
- Potency [1]: inactive
- Potency [2]: inactive

Structure (SMILES): NC(=O)C1CCN(c2nc(-c3ccc4c(c3)CCO4)cs2)CC1
- Potency [1]: inactive
- Potency [2]: inactive

Structure (SMILES): Cc1ccc(OCCn2c(CCNC(=O)C(C)(C)C)nc3ccccc32)cc1
- Potency [1]: inactive
- Potency [2]: inactive

Structure (SMILES): COc1ccccc1CNC(=O)Nc1nnc(-c2ccncc2)s1
- Potency [1]: inactive
- Potency [2]: inactive

Structure (SMILES): COCCN1C(=O)c2ccccc2NC1c1ccc(OC)c(COc2c(C)cc(NC(C)=O)cc2C)c1 (configuration not stated)
- Potency [1]: inactive
- Potency [2]: inactive

Structure (SMILES): Cc1ccc(OCCn2c(CCNC(=O)OC(C)(C)C)nc3ccccc32)cc1
- Potency [1]: inactive
- Potency [2]: inactive

Structure (SMILES): Fc1ccc(-c2ccc(Nc3nc(-c4ccncc4)nc4ccccc34)cc2F)cc1
- Potency [1]: inactive
- Potency [2]: inactive

Structure (SMILES): Cc1cc(C)n2ncc(C(=O)NCC(C)C)c2n1
- Potency [1]: inactive
- Potency [2]: inactive

Structure (SMILES): C/C1=C\CC(C)(C)/C=C/C/C(C(=O)O)=C/CC1
- Potency [1]: inactive
- Potency [2]: inactive

Structure (SMILES): COc1ccc(-c2nc3ccccc3s2)cc1OC
- Potency [1]: inactive
- Potency [2]: inactive

Structure (SMILES): COc1cccc(NC(=S)N2CCN(c3ccc4ccccc4n3)CC2)n1
- Potency [1]: inactive
- Potency [2]: inactive

Structure (SMILES): O=C(/C=C/c1ccc(C(F)(F)F)cc1)Nc1cccc([S+](=O)([O-])Nc2ccccc2F)c1
- Potency [1]: inactive
- Potency [2]: inactive

Structure (SMILES): O=S(=O)(c1ccc2c(c1)OCCO2)N1CCCN(S(=O)(=O)c2c(F)cccc2F)CC1
- Potency [1]: inactive
- Potency [2]: inactive

Structure (SMILES): Cc1cc2c(s1)c1cnn(Cc3cc(F)c(F)c(F)c3)c(=O)c1n2C
- Potency [1]: inactive
- Potency [2]: inactive

Structure (SMILES): Cc1cc2c(s1)c1cnn(Cc3ccc(C)c(F)c3)c(=O)c1n2C
- Potency [1]: inactive
- Potency [2]: inactive

Structure (SMILES): CCOc1ccc(CCNC(=O)c2cc3sccc3[nH]2)cc1OCC
- Potency [1]: inactive
- Potency [2]: inactive

Structure (SMILES): O=S(=O)(c1ccccc1)N1CCN(S(=O)(=O)c2ccc3c(c2)OCCO3)CC1
- Potency [1]: inactive
- Potency [2]: inactive

Structure (SMILES): COc1cc(OC)c(C(CC(=O)N2CC(C)CC(C)C2)c2ccc3c(c2)OCO3)c(OCC#N)c1 (configuration not stated)
- Potency [1]: inactive
- Potency [2]: inactive

Structure (SMILES): CC(C)(C)OC(=O)Cc1nnc(CNC(=O)c2ccccc2)s1
- Potency [1]: inactive
- Potency [2]: inactive

Structure (SMILES): COc1ccc(C2c3c(nc(CCCc4ccccc4)[nH]c3=O)Oc3ccc4ccccc4c32)cc1OC (configuration not stated)
- Potency [1]: inactive
- Potency [2]: inactive

Structure (SMILES): C#CCOc1ccc(-c2nnc3n2N=C(c2ccc(OC)c(OCC(C)=O)c2)CS3)cc1
- Potency [1]: inactive
- Potency [2]: inactive

Structure (SMILES): S=c1[nH]c2ccccc2n1CCc1ccccc1
- Potency [1]: inactive
- Potency [2]: inactive

Structure (SMILES): Nc1ccc(C(=O)Nc2ccc(-c3nc4ccccc4[nH]3)cc2)cc1Cl
- Potency [1]: inactive
- Potency [2]: inactive

Structure (SMILES): CC(=O)Nc1sc2c(c1-c1cccc(N(C)C)c1)CCNC2
- Potency [1]: inactive
- Potency [2]: inactive

Structure (SMILES): CCOC(=O)C1CCN(C(=O)C2(NC(=O)Nc3ccccc3Cl)CC2)CC1
- Potency [1]: inactive
- Potency [2]: inactive

Structure (SMILES): O=[S+]([O-])(Nc1ccc(N2CCNCC2)cc1)c1ccc(NCc2ccc(Br)cc2O)cc1
- Potency [1]: inactive
- Potency [2]: inactive

Structure (SMILES): CC(C)c1ccccc1-c1nc(NCc2ccc(-c3cccnc3)cc2)c2ccsc2n1
- Potency [1]: inactive
- Potency [2]: inactive

Structure (SMILES): COc1c(NS(=O)(=O)c2ccc(C)cc2)cccc1C(=O)Nc1nc(-c2ccccc2)cs1
- Potency [1]: inactive
- Potency [2]: inactive

Structure (SMILES): O=C(OCC#CCSc1nnc(-c2ccc3ccccc3c2)o1)c1ccc(F)c(F)c1
- Potency [1]: inactive
- Potency [2]: inactive

Structure (SMILES): Fc1cc(F)cc(Nc2nc(Cl)nc(NC3CCCC3)n2)c1
- Potency [1]: inactive
- Potency [2]: inactive

Structure (SMILES): O=C(Nc1ccccn1)c1sc2ccc([N+](=O)[O-])cc2c1Cl
- Potency [1]: inactive
- Potency [2]: inactive

Structure (SMILES): Cc1nc(C(C)N(C)c2ncnc3ccc(-c4ccc5c(c4)OCO5)cc23)cs1 (configuration not stated)
- Potency [1]: inactive
- Potency [2]: inactive

Structure (SMILES): C[C@@H]1O[C@@H](O[C@H]2[C@H](OC(=O)[C@]34CCC(C)(C)C[C@H]3C3=CCC5[C@@]6(C)C[C@H](O)[C@H](O[C@@H]7O[C@H](CO)[C@@H](O[C@@H]8O[C@H](CO)[C@@H](O)[C@H](O)[C@H]8O)[C@H](O)[C@H]7O)[C@@](C)(CO)C6[C@H](O)C[C@@]5(C)[C@]3(C)C[C@H]4O)OC[C@H](O)[C@@H]2O)[C@H](O)[C@H](O)[C@H]1O[C@@H]1OC[C@@H](O)[C@H](O[C@@H]2OC[C@](O)(CO)[C@H]2O)[C@H]1O (some centres not stated)
- activity change, negative = inhibition [1]: -1.66% [at 11.2 µM]
- activity change, negative = inhibition [2]: -12.4% [at 11.2 µM]
